“And” between values parts separate entries of the source, which are not always exact repeats. Equal entries are not always repeated. Inconclusive results are not listed. A structure can be active in one record and inactive in another. The source made the active and inactive calls. Unless noted, calls come from the whole dose curve.

Assay [1] can be described thus: Nuclear factor erythroid 2-related factor 2/antioxidant responsive element (Nrf2/ARE) small molecule agonists: qHTS cell viability counter screen in human keratinocytes (AID 1919968; active = well fitted curve in the direction sought with a large enough effect in the repeat runs; an effect the other way counts as inactive or inconclusive; note: nearly all actives have a fitted effect of over 55% in size). The method, boiled down: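 After a 5 h attachment period, ARE-reporter keratinocytes were dosed with compounds in DMSO and then cultured 23 h at 37 C. Cell viability came from CellTiter-Fluor signal read after a further 1 h.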

The nature of assay [2]: Nuclear factor erythroid 2-related factor 2/antioxidant responsive element (Nrf2/ARE) small molecule agonists: luciferase reporter gene qHTS assay in human keratinocytes (AID 1919969; note: nearly all actives have a fitted effect of over 35% in size; note: potency is the fitted concentration of half-maximal effect). (In general: A reporter such as luciferase makes a cellular process visible.)
Assay [3] deals with Gonadotropin-releasing hormone receptor (Homo sapiens) (UniProt P30968). Briefly: Human gonadotropin-releasing hormone receptor (GnRHR) small molecule agonists, calcium flux assay in GnRHR-HEK293 cells (AID 1920063). Note: nearly all actives have a fitted effect of over 35% in size. A digest of the protocol: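 We seeded human GnRHR-expressing HEK293 cells for 18 hours, loaded them with calcium dye for an hour at 37 C, added test compounds, and recorded fluorescence intensity kinetically for three minutes.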
Background: Calcium assays in cells follow changes in intracellular calcium, usually with a dye or a luminescent sensor.

The target of assay [4] is KiSS-1 receptor (Homo sapiens) (UniProt Q969F8). Briefly: Human kisspeptin (KISS1R) small molecule agonists, calcium flux assay in KISS1R-HEK293 cells (AID 1920064; active = well fitted curve in the direction sought with a large enough effect in the repeat runs; an effect the other way counts as inactive or inconclusive). The method, boiled down:
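Kinetic calcium assay, 1 s sampling over 3 min at Ex/Em 480/540, in HEK293 cells engineered with human KISS1R; compounds delivered in DMSO after 1 h dye loading.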

Assay [5] in a line: G protein-coupled receptor (GPCR) small molecule agonists, calcium flux assay: HEK293 wild type cell line counter screen (AID 1920065). The method, boiled down:
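Calcium-sensitive dye, loaded 1 h at 37 C into cells cultured 18 h, reports compound-evoked calcium release as fluorescence (Ex/Em 480/540), measured over 3 min. Agonist mode; 15-point titrations, triplicate.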

A short description of assay [6]: p53 small molecule agonists, cell-based qHTS assay with human liver microsomes (AID 1963577). A digest of the protocol:
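p53RE-bla cells, 4,000/well, compound added after 5 h, with human liver microsomes 0.5 mg/mL and NADPH 0.5 mg/mL final; 16 h at 37 C, then LiveBLAzer 2 h RT, fluorescence.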

Assay [7] can be described thus: p53 small molecule agonists, cell-based qHTS assay with rat liver microsomes (AID 1963578). The method, boiled down:
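p53RE-bla cells, 4,000/well, pre-incubated 5 h, then given compounds plus rat liver microsomes (0.5 mg/mL final) and NADPH (0.5 mg/mL final). Incubation 16 h at 37 C; beta-lactamase reporter read by LiveBLAzer fluorescence after 2 h at room temperature.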
(qHTS replaces the single test concentration by a dilution series.)

A short description of assay [8]: p53 small molecule agonists, cell-based qHTS assay with human liver microsomes: qHTS cell viability counter screen (AID 1963579). Note: nearly all actives have a fitted effect of over 45% in size. The method, boiled down:
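p53RE-bla cells, 4,000/well, dosed 5 hours after plating, with human liver microsomes (0.5 mg/mL final) plus NADPH (0.5 mg/mL final), 16 hours at 37 C. Viability read as CellTiter-Glo luminescence after 30 min at room temperature.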

The nature of assay [9]: p53 small molecule agonists, cell-based qHTS assay with rat liver microsomes: qHTS cell viability counter screen (AID 1963580). Note: nearly all actives have a fitted effect of over 45% in size. A digest of the protocol: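 HCT-116 p53RE-bla, 4,000 cells/well, 5 h pre-incubation; cpd + rat liver microsomes 0.5 mg/mL + NADPH 0.5 mg/mL (final); 16 h, 37 C; CellTiter-Glo, 30 min RT; luminescence.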
A short description of assay [10]: p53 small molecule agonists, cell-based qHTS assay: qHTS cell viability counter screen (AID 1963581). Note: nearly all actives have a fitted effect of over 45% in size. The method, boiled down: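 Following 5 h attachment, HCT-116 p53RE-bla cells took up compound for 16 h at 37 C; the reporter was read with B/G FRET substrate (2 h RT), and viability then via CellTiter-Glo ATP luminescence.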
Assay [11] can be described thus: p53 small molecule agonists, cell-based qHTS assay (AID 1963582; active = well fitted activation curve with a large enough effect in the signal ratio in the repeat runs, not every such curve was filed as active; the % refers to the signal ratio). The method, boiled down:
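In this cell-based concentration-response screen, a p53 response element drives beta-lactamase; cells received DMSO-borne compounds after 5 h culture and were incubated a further 16 h before FRET substrate development.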

Assay [12] has as its target 5-hydroxytryptamine receptor 2A (Homo sapiens) (UniProt P28223). Briefly: 5-hydroxytryptamine receptor 2A (HTR2A) small molecule antagonists, cell-based qHTS assay (AID 1963586). Note: nearly all actives have a fitted effect of over 45% in size. A digest of the protocol: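 Antagonist-mode intracellular calcium assay: DOI (4 nM) added after 5 min compound pre-incubation at room temperature to dye-loaded HTR2A-CHO cells. Fluorescence followed for 3 min, sampled every second.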

For assay [13] the target is unchanged. Briefly: 5-hydroxytryptamine receptor 2A (HTR2A) small molecule agonists, cell-based qHTS assay (AID 1963587). Note: nearly all actives have a fitted effect of over 30% in size. A digest of the protocol:
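Kinetic calcium-flux fluorescence (2 min, 1 sec intervals) after compound addition in agonist mode. HTR2A-CHO cells were cultured 18 h, then dye-loaded 1 h at 37 C.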

In assay [14] the target is Muscarinic acetylcholine receptor M1 (Homo sapiens) (UniProt P11229). Briefly: Cholinergic receptor muscarinic 1 (CHRM1) small molecule antagonists, cell-based qHTS assay (AID 1963588). Note: nearly all actives have a fitted effect of over 40% in size. A digest of the protocol: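 CHRM1-CHO calcium-flux assay, antagonist mode. Cells were seeded 18 h, dye-loaded 1 h at 37 C and given compound for 5 min at RT, then acetylcholine was added at 50nM. FDSS fluorescence was read 3 min; 15 concentrations, three runs.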

The target is the same in assay [15]. Briefly: Cholinergic receptor muscarinic 1 (CHRM1) small molecule agonists, cell-based qHTS assay (AID 1963589). Note: nearly all actives have a fitted effect of over 35% in size. A digest of the protocol:
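Measures agonist-induced intracellular calcium rise. Stable human CHRM1 CHO line, 1 h dye load at 37 C, compounds from DMSO, kinetic fluorescence read.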

A short description of assay [16]: cAMP Responsive Elements (CRE) small molecule agonists, cell-based qHTS assay (AID 1963590). A digest of the protocol:
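A CRE-responsive beta-lactamase reporter in HEK 293T cells was used. Treatment ran 3 h at 37 C; detection used LiveBLAzer B/G FRET substrate for 2 h at room temperature.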

Assay [17] is described as follows: cAMP Responsive Elements (CRE) small molecule antagonists, cell-based qHTS assay (AID 1963591; active = well fitted inhibition curve with a large enough effect in the signal ratio in the repeat runs, not every such curve was filed as active; the % refers to the signal ratio). The method, boiled down:
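HEK293T cells carrying a CRE-driven beta-lactamase reporter receive compound and NKH477 (0.25 uM final) for 3 h. Fluorescence from LiveBLAzer B/G FRET substrate is read after 2 h at room temperature.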

For assay [18], the target named is Beta-2 adrenergic receptor (Homo sapiens) (UniProt P07550). Briefly: Adrenergic beta2 receptor (ADRB2) small molecule antagonists, cell-based qHTS assay (AID 1963592). Note: series mostly up to about 92 µM; nearly all actives have a fitted effect of over 50% in size. The method, boiled down:
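Cells (CHO, stable ADRB2 overexpression) incubated 18-20hr at 37C; compounds added from DMSO; agonist mix (1nM isoproterenol, 100uM IBMX, 25uM Ro-20-1724) added; 0.5hr RT; d2-cAMP and anti-cAMP-cryptate added; 1hr RT; 665/615 nm read.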

Assay [19] shares this target. Briefly: Adrenergic beta2 receptor (ADRB2) small molecule agonists, cell-based qHTS assay (AID 1963593).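 Note: CHO cells stably overexpressing human ADRB2.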 A digest of the protocol:
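CHO cells stably over-expressing ADRB2 were plated overnight at 37C, then dosed with compounds plus a stimulation mix containing 100uM IBMX and 25uM Ro-20-1724 for 0.5hr at room temperature. cAMP was measured by HTRF competition, 1hr.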

The target of assay [20] is D(2) dopamine receptor (Homo sapiens) (UniProt P14416). Briefly: Dopamine D2 receptor (DRD2) small molecule agonists, cell-based qHTS assay (AID 1963594). Note: nearly all actives have a fitted effect of over 35% in size. A digest of the protocol:
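cAMP accumulation in DRD2-HEK293 cells measured by HTRF after 1 h detection; compounds added 10 min before NKH477 (200nM […]) forskolin-analogue stimulation, 30 min at room temperature, with Ro20-1724 present at 0.1 mM final.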

Sequence of 5-hydroxytryptamine receptor 2A (Homo sapiens) (P28223 whole entry, looked up): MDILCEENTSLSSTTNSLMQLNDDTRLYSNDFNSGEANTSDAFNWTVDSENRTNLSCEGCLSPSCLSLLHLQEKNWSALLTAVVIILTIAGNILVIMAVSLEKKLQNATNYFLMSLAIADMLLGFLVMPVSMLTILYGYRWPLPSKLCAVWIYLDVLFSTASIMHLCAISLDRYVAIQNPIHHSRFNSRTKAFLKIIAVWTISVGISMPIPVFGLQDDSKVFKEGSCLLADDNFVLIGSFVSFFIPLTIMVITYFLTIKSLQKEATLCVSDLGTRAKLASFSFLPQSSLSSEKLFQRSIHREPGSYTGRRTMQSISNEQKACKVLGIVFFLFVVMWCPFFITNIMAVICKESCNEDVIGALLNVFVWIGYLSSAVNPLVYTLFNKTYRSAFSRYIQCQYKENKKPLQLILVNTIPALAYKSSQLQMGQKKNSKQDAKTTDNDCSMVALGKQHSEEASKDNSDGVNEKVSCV
Sequence of Beta-2 adrenergic receptor (Homo sapiens) (P07550 whole entry, looked up): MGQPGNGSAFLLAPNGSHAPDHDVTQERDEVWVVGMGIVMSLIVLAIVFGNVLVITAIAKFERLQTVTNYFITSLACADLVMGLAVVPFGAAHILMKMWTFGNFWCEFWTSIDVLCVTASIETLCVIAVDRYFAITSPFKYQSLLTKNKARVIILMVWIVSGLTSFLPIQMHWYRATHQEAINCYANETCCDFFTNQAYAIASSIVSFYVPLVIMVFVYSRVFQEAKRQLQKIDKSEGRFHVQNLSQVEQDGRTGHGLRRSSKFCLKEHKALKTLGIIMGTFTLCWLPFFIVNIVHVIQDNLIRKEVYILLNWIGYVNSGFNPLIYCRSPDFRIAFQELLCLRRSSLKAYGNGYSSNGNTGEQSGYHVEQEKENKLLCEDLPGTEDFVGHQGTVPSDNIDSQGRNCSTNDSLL
Sequence of KiSS-1 receptor (Homo sapiens) (Q969F8 whole entry, looked up): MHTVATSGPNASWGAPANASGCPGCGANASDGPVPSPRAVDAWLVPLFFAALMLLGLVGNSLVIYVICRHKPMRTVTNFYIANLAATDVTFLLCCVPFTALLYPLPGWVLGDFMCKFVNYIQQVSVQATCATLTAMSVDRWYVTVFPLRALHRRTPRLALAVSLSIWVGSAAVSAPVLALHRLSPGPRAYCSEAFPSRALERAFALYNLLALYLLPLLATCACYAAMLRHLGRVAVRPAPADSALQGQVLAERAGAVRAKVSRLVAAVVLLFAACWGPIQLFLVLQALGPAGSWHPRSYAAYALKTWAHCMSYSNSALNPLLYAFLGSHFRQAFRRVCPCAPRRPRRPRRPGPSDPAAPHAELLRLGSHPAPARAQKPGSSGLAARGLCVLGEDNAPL
Sequence of Muscarinic acetylcholine receptor M1 (Homo sapiens) (P11229 whole entry, looked up): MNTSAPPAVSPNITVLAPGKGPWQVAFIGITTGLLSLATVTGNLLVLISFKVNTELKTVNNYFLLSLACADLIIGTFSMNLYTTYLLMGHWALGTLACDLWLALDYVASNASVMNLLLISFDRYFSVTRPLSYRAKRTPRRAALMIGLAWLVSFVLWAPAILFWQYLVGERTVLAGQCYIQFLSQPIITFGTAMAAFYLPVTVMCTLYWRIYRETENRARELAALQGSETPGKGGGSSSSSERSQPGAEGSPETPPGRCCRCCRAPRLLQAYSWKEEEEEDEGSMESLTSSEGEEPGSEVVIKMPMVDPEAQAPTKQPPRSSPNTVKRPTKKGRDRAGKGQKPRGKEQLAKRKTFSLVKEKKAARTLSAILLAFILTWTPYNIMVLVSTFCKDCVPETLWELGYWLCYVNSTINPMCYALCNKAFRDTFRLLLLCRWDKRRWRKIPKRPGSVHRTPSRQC
Sequence of D(2) dopamine receptor (Homo sapiens) (P14416 whole entry, looked up): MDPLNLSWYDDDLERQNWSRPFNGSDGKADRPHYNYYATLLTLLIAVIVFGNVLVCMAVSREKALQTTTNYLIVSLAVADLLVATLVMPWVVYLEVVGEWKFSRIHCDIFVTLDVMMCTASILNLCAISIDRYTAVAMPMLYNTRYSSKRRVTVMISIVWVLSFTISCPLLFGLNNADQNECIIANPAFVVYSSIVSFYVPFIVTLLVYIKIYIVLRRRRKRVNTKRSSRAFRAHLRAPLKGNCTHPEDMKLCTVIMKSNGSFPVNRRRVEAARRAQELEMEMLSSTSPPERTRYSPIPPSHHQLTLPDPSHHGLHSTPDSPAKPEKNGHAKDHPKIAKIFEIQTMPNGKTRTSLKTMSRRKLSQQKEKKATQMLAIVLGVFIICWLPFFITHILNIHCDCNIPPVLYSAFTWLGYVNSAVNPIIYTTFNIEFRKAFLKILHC
Sequence of Gonadotropin-releasing hormone receptor (Homo sapiens) (P30968 whole entry, looked up): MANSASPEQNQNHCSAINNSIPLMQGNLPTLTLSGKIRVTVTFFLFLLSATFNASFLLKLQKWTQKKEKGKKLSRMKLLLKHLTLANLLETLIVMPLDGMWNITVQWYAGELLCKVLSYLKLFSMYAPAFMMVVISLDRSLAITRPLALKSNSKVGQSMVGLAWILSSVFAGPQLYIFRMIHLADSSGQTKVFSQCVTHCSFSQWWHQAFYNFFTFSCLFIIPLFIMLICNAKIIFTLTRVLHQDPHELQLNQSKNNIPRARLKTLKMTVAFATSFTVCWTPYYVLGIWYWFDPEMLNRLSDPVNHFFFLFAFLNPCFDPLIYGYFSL

Turning to `O=C(O)c1ccc(O)cc1O`, the Potency result in assay [1], in assay [2], in assay [3], in assay [4], in assay [5] and in assay [6] was “inactive” each time. In addition, the Potency result in [7], in assay [8], in assay [9], in assay [10], in [11] and in [12] was “inactive” in each case. Also, the Potency result in assay [13], in [14], in assay [15], in assay [16], in [17] and in assay [18] was “inactive” throughout. Also, the Potency result in [19] and in [20] was “inactive” in each case.

Regarding `O=C1OC(=O)c2ccc3c4c(ccc1c24)C(=O)OC3=O`, the Potency entry in [1], in assay [2], in assay [3], in assay [4], in [5] and in assay [6] was “inactive” throughout. Moreover, the Potency entry in assay [7], in assay [8], in [9], in assay [10], in assay [11] and in [12] was “inactive” throughout. The Potency result in assay [13], in assay [14], in [15], in assay [16], in [17] and in assay [18] was “inactive” throughout. In addition, the Potency result in assay [19] and in assay [20] was “inactive” throughout.

As to `CCOc1ncc(F)c(=O)[nH]1`, the Potency entry in assay [1], in [2], in assay [3], in assay [4], in assay [5] and in assay [6] was “inactive” each time. Further, the Potency entry in assay [7], in assay [8], in [9], in [10], in assay [11] and in assay [12] was “inactive” throughout. For the same compound, the Potency result in assay [13], in assay [14], in assay [15], in assay [16], in assay [17] and in assay [18] was “inactive” in each case. The Potency result in [19] and in [20] was “inactive” throughout.

For `O=C1NC(c2ccccc2)(c2ccccc2)C(=O)N1COP(=O)(O)O`, the Potency entry in assay [1], in [2], in [3], in assay [4], in [5] and in assay [6] was “inactive” in each case. The Potency entry in assay [7], in assay [8], in assay [9], in [10], in [11] and in assay [12] was “inactive” in each case. In addition, the Potency entry in assay [13], in assay [14], in [15], in [16], in [17] and in assay [18] was “inactive” in each case. The Potency entry in assay [19] and in assay [20] was “inactive” throughout.

Take `Nc1ccc(S(=O)(=O)Nc2ccc(Cl)nn2)cc1`: the Potency result in assay [1], in assay [2], in assay [3], in assay [4], in assay [5] and in assay [6] was “inactive” each time. The Potency result in assay [7], in [8], in [9], in [10], in assay [11] and in assay [12] was “inactive” throughout. In addition, the Potency result in assay [13], in assay [14], in [15], in assay [16], in assay [17] and in assay [18] was “inactive” each time. Besides, the Potency entry in assay [19] and in assay [20] was “inactive” in each case.

In the case of `CN(C(=O)c1c(O)c2ccccc2n(C)c1=O)c1ccccc1`, the Potency entry in assay [1], in assay [2], in assay [3], in assay [4], in assay [5] and in assay [6] was “inactive” throughout. Also, the Potency result in assay [7], in [8], in [9], in assay [10], in assay [11] and in assay [12] was “inactive” each time. The Potency result in assay [13], in [14], in assay [15], in assay [16], in [17] and in [18] was “inactive” throughout. The Potency result in [19] and in assay [20] was “inactive” each time.

As for `ON=C1CCCCC1`, the Potency entry in assay [1], in [3], in assay [4], in assay [5], in assay [6] and in assay [7] was “inactive” throughout. For the same compound, the Potency entry in [8], in [9], in [10], in [11], in assay [12] and in assay [13] was “inactive” in each case. The Potency result in [14], in assay [15], in assay [16], in assay [17], in [18] and in assay [19] was “inactive” throughout. The Potency entry in [20] was “inactive”. The Potency entry in assay [2] was “inactive and 68.6 µM (active)”.

The values above are taken from PubChem BioAssay (Tox21).
